Bioassay records deposited in PubChem by National Center for Advancing Translational Sciences (NCATS).
Rab9 prom act: qHTS Assay for Rab9 Promoter Activators. AID 485297, 2010. 320,000 compounds, 2.8% hits. Potency, µM (titrated, usually from 9.22 µM), most hits filed as activators. Huh7 Rab9 promoter-luciferase reporter, luminescence, 24 h; further: nearly all actives have a fitted effect of over 60% in size
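Huh7 cells stably carrying Rab9 promoter–luciferase reporter, plated 1500 cells/well, compound added after 2 h and incubated 24 h at 37 °C; luciferase luminescence then read after 10 min with detection reagent.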
SMN2 splice enh: qHTS Assay for Enhancers of SMN2 Splice Variant Expression; HEK293 SMN2-luciferase splicing reporter, luminescence, 30-36 h; Potency, µM (series often up to 46.1 µM), actives largely listed as activators; 210,000 compounds, 2.8% hits; further: nearly all actives have a fitted effect of over 55% in size
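HEK293 cells carry an SMN2 […]–luciferase reporter in which exon 7 inclusion puts luciferase in frame. Cells were plated 10-12 h before compound addition, then incubated 30-36 h at 37C. ONE-Glo luminescence was read; sodium butyrate at 4.5 mM final served as control.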
FLuc modulator: qHTS profiling assay for firefly luciferase inhibitor/activator using purifed enzyme and Km concentrations of substrates (counterscreen for miR-21 project) | Potency, µM (titrated, usually from 57.5 µM), usual class: inhibitors | AID 588342, 2011 | 360,000 compounds, 6.9% hits | purified FLuc, Km substrates, luminescence inhibition; further: nearly all actives have a fitted effect of over 55% in size
Target sequence (P08659 whole entry, looked up): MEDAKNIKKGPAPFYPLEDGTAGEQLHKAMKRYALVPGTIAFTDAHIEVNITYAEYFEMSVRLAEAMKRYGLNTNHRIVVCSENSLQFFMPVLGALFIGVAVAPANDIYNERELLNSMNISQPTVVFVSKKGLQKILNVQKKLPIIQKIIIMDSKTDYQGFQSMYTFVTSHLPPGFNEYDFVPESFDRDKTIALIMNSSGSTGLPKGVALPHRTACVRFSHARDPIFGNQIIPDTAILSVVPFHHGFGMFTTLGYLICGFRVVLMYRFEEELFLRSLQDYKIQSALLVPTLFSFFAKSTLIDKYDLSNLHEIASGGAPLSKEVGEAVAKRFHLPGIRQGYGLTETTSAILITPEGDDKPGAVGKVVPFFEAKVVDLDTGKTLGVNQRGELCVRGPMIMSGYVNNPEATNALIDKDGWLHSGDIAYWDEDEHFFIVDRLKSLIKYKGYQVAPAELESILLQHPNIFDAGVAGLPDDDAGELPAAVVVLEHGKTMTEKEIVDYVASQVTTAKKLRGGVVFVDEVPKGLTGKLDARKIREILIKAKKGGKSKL
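Purified P. pyralis luciferase (10nM final) with 10uM D-luciferin and 10uM ATP (Km levels) in 50mM Tris acetate pH 7.5, 10mM Mg acetate, 0.01% Tween-20, 0.05% BSA; qHTS 6-point titration, ~60 µM downward; luminescence read.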
p53 reactivation: qHTS assay for re-activators of p53 using a Luc reporter; H1299 p53-A138V BP100-luciferase reporter, luminescence, 24 h; Potency, µM (doses to about 92.2 µM), usual class: activators; 320,000 compounds, 0.063% hits; further: nearly all actives have a fitted effect of over 45% in size
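H1299 (p53-null), stable ts p53-A138V + BP100-Luc; 1000 cells/well, Opti-MEM/10% FBS; cpd 4 pt, 1:5; 24 h, 37 deg C, 5% CO2; detection reagent 10 min RT; luminescence.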
NPC1 prom act: qHTS Assay for NPC1 Promoter Activators; Huh7 NPC1 promoter luciferase reporter, 24 h; Potency, µM (doses to about 9.22 µM), actives largely listed as activators; 320,000 compounds, 2.4% hits; AID 485313, 2010; further: nearly all actives have a fitted effect of over 60% in size
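Stably transfected Huh7 (NPC1 promoter→luciferase), 1500 cells/well in Opti-MEM + 10% FBS, 2 h settle, then compound 24 h at 37 °C. Luminescence after 10 min with Amplite reagent.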
ELG1 genotoxic: qHTS screen for small molecules that induce genotoxicity in human embryonic kidney (HEK293T) cells expressing luciferase-tagged ELG1; AID 504466, 2011; 330,000 compounds, 1.3% hits; Potency, µM (series often up to 46 µM), actives largely listed as activators; HEK293T ELG1-luciferase reporter, luminescence, 16 h; further: nearly all actives have a fitted effect of over 60% in size
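After overnight (16 hr) compound treatment at 37 °C, ELG1-luciferase HEK293T cells were lysed with ONE-Glo; luminescence quantified 30 min later at room temperature.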
Numbers stand for hits; – = inactive; ? = inconclusive; · = no result given; [ ] = remark or other dose. Compounds with a hit are over-represented: about 7.4% of the library has one in this group of screens. The call rests on the fitted dose curve; in most records, active means well fitted curve in the direction sought with a large enough effect; inconclusive means small, poorly fitted or top-dose-only effect, or another doubt; inactive means no such curve, though single readings can be large; an effect the other way counts as inactive or inconclusive.

SMILES	Rab9 prom act	SMN2 splice enh	FLuc modulator	p53 reactivation	NPC1 prom act	ELG1 genotoxic
Cn1nc(C(=O)Nc2ccc(Cl)cc2)cc1C(=O)Nc1ccc(Cl)cc1	–	·	–	–	–	–
Cc1ccc(OCC(=O)Nc2ccc(F)cc2)c([N+](=O)[O-])n1	3.5µM	13µM	12µM	–	?	?
Cc1cc(C)n(-c2nc3ccccc3nc2Nc2ccc(Cl)c(C(=O)OC(C)C)c2)n1	·	–	–	·	·	·
O=C(COC(=O)c1ccc(Br)cc1)NC(=O)NCc1ccccc1	–	·	–	–	–	–
COc1ccc(-c2ccc3c(N)c(C(=O)NCc4ccc(Cl)cc4)sc3n2)cc1	·	11.2µM	–	·	·	·
O=C(/C=C/c1cc2ccccc2o1)c1ccccc1O	?	·	2.4µM	?	?	?
COc1cc(S(=O)(=O)Nc2ccc3nc(C)sc3c2)ccc1NC(C)=O	–	·	–	–	–	–
CCn1cc(Br)c(C(=O)Nc2sc3c(c2C(N)=O)CCCC3)n1	–	·	–	–	–	–
O=C(OCCOc1ccccc1)c1n[nH]c2ccccc12	2.24µM	·	6.01µM	–	3.55µM	?
Cc1ccc(NC(=O)Nc2cccc(Cl)c2)c(C(=O)O)c1	–	–	12µM	–	–	–
CCc1ccc(OCc2ccc(C(=O)OC)o2)cc1	?	·	17µM	–	?	?
CCOc1ccc(NC(=O)C2CCC(CNS(=O)(=O)c3ccc4c(c3)CCCC(=O)N4)CC2)cc1 (centres undefined)	·	·	–	·	·	·
CCOC(=O)c1cc(-c2cc3ccccc3o2)n[nH]1	–	–	19µM	–	–	–
Clc1ccccc1/C=C/c1ccnc2ccccc12	–	·	19µM	–	–	–
Cc1nc2nc(NC(=O)c3ccco3)nn2c(C)c1Cl	3.2µM	·	?	–	3.5µM	18µM
Cc1ccc(C)c(Cn2c(SCC(=O)NCc3ccccc3)nc3ccccc32)c1	·	·	–	·	·	·
CCc1c(C(=O)Nc2cc(C)ccc2OC)[nH]c(C)c1C(C)=O	–	–	–	–	–	?
Cc1nn(-c2ccccc2)c(Cl)c1/C=N/NC(=O)c1ccccc1NS(=O)(=O)c1cccs1	–	–	12µM	–	–	–
Cc1ccc(/C=N/NC(=O)c2cccc(NC(=O)c3ccccc3Cl)c2)o1	–	·	17µM	–	–	–
O=C(Nc1nc(COc2ccccc2)cs1)C12CC3CC(CC(C3)C1)C2	–	–	15µM	?	–	?
N#Cc1cnc(Nc2nc3ccccc3o2)nc1-c1ccccc1	?	–	–	–	–	–
Cc1nnc(NC(=O)CSCc2cc(=O)c3cc(Cl)ccc3[nH]2)s1	·	·	–	·	·	·
COc1cc(C(=O)N/N=C/c2cccc(Oc3ccccc3)c2)ccc1O	–	·	17µM	–	–	–
CCOc1ccc2nc(SCC(=O)N(C)C)[nH]c2c1	3.55µM	–	19µM	?	3.98µM	16.4µM
CCOC(=O)C1CCCN(C(=O)Cn2ncc3c([nH]c4ccccc43)c2=O)C1 (centres undefined)	–	·	–	–	–	–[9.26 µM]
SMILES	Rab9 prom act	SMN2 splice enh	FLuc modulator	p53 reactivation	NPC1 prom act	ELG1 genotoxic
Cn1c(/N=C/c2c[nH]c3ccccc23)nc2ccccc21	–	·	0.13µM	–	–	–
O=C(O)c1ccc(OCCCCCCOC2CCCCO2)cc1 (centres undefined)	–	·	–	–	–	–
COC(=O)c1cn[nH]c1NC(=S)Nc1ccc(Cl)c(Cl)c1	0.355µM	10µM	0.426µM	?	0.631µM	0.411µM
CSc1ccccc1NC(=O)CO/N=C(\C)c1cc2ccccc2o1	–	–	?	–	–	–
NCCC[C@@H](CC(=O)N[C@@H]1CCCC[C@H]1C(=O)N[C@H](CC(=O)N[C@@H](CCC(=O)O)CC(=O)O)Cc1ccccc1)NC(=O)C[C@H](Cc1ccccc1)NC(=O)[C@@H]1CCCC[C@H]1N	·	–	·	·	·	·
COCn1c(-c2ccc(OC)c(OC)c2)nc2ccccc21	3.55µM	–	10.7µM	–	?	?
O=C(c1ccc(-c2cc(Cl)ccc2Cl)o1)N1CCOCC1	–	–	?	–	–	–
COc1ccc(S(=O)(=O)NCCOc2ccc(Cl)cc2)cc1	–	·	–	–	–	–
COc1ccc(NC(=O)Cc2noc3ccc(C)cc23)cc1Cl	·	·	–	·	·	·
COCCn1c(C)cc(C(=O)COC(=O)c2n[nH]c3ccccc23)c1C	0.224µM	–	0.426µM	–	0.398µM	0.231µM
N#Cc1nc(-c2ccc(Cl)cc2)oc1NCCc1ccccn1	?	–	–	?	?	8.2µM
CC1(C)CNC(=O)c2sc(NC(=O)c3ccccc3)nc2C1	?	11µM	?	–	?	–
COc1ccc(-c2ccc(CNCc3ccccn3)o2)cc1Cl	–	·	?	–	–	–
O=C(N/N=C\c1ccncc1)c1ccccc1O	–	–	9.53µM	–	–	–
COc1ccc(NC(=O)c2ccc3nc(C)sc3c2)cc1	1µM	·	?	–	1µM	?
c1ccc2oc(SCc3nc4ccccc4s3)nc2c1	·	?	4.78µM	·	·	·
O=C(CSc1nncc2ccccc12)Nc1ccccc1	–	·	16.9µM	–	–	–
O=C(Nc1nnc(Cc2ccc(Cl)cc2)s1)c1cccs1	–	–	–	–	–	–
Oc1ccc(-c2csc(NCc3ccco3)n2)cc1	–	–	11µM	?	–	18µM
